Screens as filed in PubChem.
An excerpt weighted towards active compounds, which were near 3.4% of everything screened.
Ecoli rRNA inh: inhibitors of bacterial rRNA selective over humanized ribosomes; E. coli WT GFP vs humanized-ribosome RFP mutants, fluorescence, 24 h; active compounds read low; DMSO median 0, no signal -100; 1.6% of 350,000 active; GFP signal change (wild-type ribosome), % (concentration not given with the values);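 active = significant combined selectivity score with lowered wild-type GFP, culture density cut under 30%, mutant RFP and density less affected; inactive = any of these conditions unmet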
PGC1a acetyl inh: lowers PGC1a acetylation signal in U2OS cells. inhibition, % at 15.6 µM. AlphaScreen anti-acetyl-lysine; with virally co-expressed GCN5 acetyltransferase. 0.17% of 350,000 active;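 active = every replicate shows inhibition of at least 40%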
PAX8 reporter: lowers PAX8-driven luciferase in RMG-I cells; inhibition, % at 12.6 µM; AID 652154; RMG-I TPO-luciferase reporter, SteadyGlo, 24 h; 1.2% of 360,000 active;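 active = mean replicate inhibition at least 60% with every replicate also reaching 60%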;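 also: luciferase light reporting Pax8 driven TPO promoter activity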
LGR2 inh: blocks bursicon-induced cAMP signaling via Drosophila LGR2; HEK293 LGR2, CRE-luciferase, bursicon-stimulated, 4 h; inhibition, % at 9.99 µM; 0.35% of 380,000 active;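 active = drop in luminescence signal, shown as inhibition above about 50% in the replicate tests, limit read from the data, passing the limit was not always enough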;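 also: agonist challenge used bursicon conditioned medium at about half maximal strength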
EWS-Fli inh: blocks EWS/Fli oncoprotein-driven transcription. inhibition, % at 12.6 µM. 0.67% of 350,000 active. A673 NR0B1-luciferase reporter, viability-normalised;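 active = mean inhibition of at least 50% after viability correction, with every replicate also passing that limit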;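 also: firefly luciferase signal divided by Alamar Blue viability fluorescence both relative to DMSO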
SIRT5 inh: inhibitors of human sirtuin-5 desuccinylase. Q9NXA8. Purified SirT5, succinyl-peptide AMC, trypsin-coupled fluorescence. inhibition, % at 15 µM. 1.1% of 330,000 active. AID 652115; in the data active = inhibition above about 15%
Target sequence (Q9NXA8 whole entry, looked up): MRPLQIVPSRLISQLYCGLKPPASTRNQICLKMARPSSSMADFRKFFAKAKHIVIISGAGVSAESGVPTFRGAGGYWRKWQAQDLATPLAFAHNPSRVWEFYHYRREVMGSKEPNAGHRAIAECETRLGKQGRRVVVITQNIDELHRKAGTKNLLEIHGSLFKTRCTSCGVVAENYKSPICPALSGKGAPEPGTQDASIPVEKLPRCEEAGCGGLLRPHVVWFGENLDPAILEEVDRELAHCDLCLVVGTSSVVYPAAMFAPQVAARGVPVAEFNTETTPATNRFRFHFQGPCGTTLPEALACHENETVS
Of the large screens only hits and unclear results are named; the others gave an inactive call.

Cc1c(Cl)cccc1NC(=S)C(=C([O-])c1ccc(Cl)s1)[n+]1ccccc1	Ecoli rRNA inh -11 (no result: PGC1a acetyl inh, LGR2 inh, SIRT5 inh)
Cc1ccc(NC(=O)C2C3C=CC4(O3)C2C(=O)N(CCCN2CCCC(C)C2)C4C(=O)NC2CCCCC2)cc1 (centres undefined)	SIRT5 inh 17.4
CC1(C)C(=Cc2ccccc2)C(=O)c2ccccc21	none (no result: PGC1a acetyl inh)
CO[C@@H](CN(C)C(=O)c1ccc2c(c1)OCO2)[C@@H](C)CN([C@@H](C)CO)S(=O)(=O)c1ccc(C)cc1	none (no result: PAX8 reporter)
NC(=O)c1ccc(Sc2nnc(-c3cccs3)n2CC2CCCO2)c([N+](=O)[O-])c1 (centres undefined)	EWS-Fli inh 75.2
O=C(COc1cc2oc(=O)c3c(c2cc1Cl)CCCC3)NCC1CCC(C(=O)O)CC1 (centres undefined)	Ecoli rRNA inh -23
CC(=O)c1cccc(-c2ccnc3c2CC(C(=O)NCCc2ccccc2)O3)c1 (centres undefined)	EWS-Fli inh 54.4 (no result: PGC1a acetyl inh)
CCCCNC(=S)NCC(c1ccccc1)c1c[nH]c2ccccc12 (centres undefined)	Ecoli rRNA inh -49.1
Cc1ccc(S(=O)(=O)Nc2ccc3c(c2)C(=O)N([C@H](C)CO)C[C@@H](C)[C@@H](CN(C)CC2CCCCC2)OCCCC[C@H](C)O3)cc1	SIRT5 inh 17.5
COc1cc(-c2nc3n(n2)C(c2ccc(F)cc2)C2=C(CCCC2=O)N3)cc(OC)c1OC (centres undefined)	Ecoli rRNA inh -27 (no result: EWS-Fli inh)
Cc1ccc2nc3c(c(Nc4ccc(O)cc4)c2c1)CCC3	none (no result: PGC1a acetyl inh)
COc1ccc(S(=O)(=O)Nc2cccc(-c3ccc4nncn4n3)c2)cc1F	EWS-Fli inh 56.4 (no result: PGC1a acetyl inh)
Cc1ccc(Sc2c(CO)c(-c3ccccc3)nn2C)cc1	PAX8 reporter 66
O=C(O)/C=C/C(=O)Nc1ccc(Cc2ccc(NC(=O)/C=C/C(=O)O)cc2)cc1	SIRT5 inh 21.8 (no result: PGC1a acetyl inh)
COc1ccc(-c2ccc3c(c2)[C@@H]2[C@@H](CCN2C(=O)NC2CCCCC2)[C@H](CO)N3C)cc1	PAX8 reporter 81.7
CC(=O)Nc1cccc(NC(=O)C(=O)Nc2ccc3c(c2)N(C(=O)C2CC2)CCC3)c1	none (no result: PGC1a acetyl inh)
COc1cccc(S(=O)(=O)Nc2ccc3c(c2)C(=O)N(C)[C@H]2CC[C@H](CC(=O)Nc4cc(F)ccc4F)O[C@@H]2CO3)c1	none (no result: PGC1a acetyl inh, PAX8 reporter, LGR2 inh, EWS-Fli inh, SIRT5 inh)
CCOC(=O)C1=NOC(COc2ccccc2C=O)C1 (centres undefined)	SIRT5 inh 23
Cc1cc2c(NCCc3ccccc3)ncnc2s1	none (no result: PGC1a acetyl inh)
C[C@@H]1CCCCO[C@H](CN(C)Cc2ccc(C(=O)Nc3ccccc3N)cc2)[C@@H](C)CN([C@@H](C)CO)C(=O)c2cc(N(C)C)ccc2O1	none (no result: PGC1a acetyl inh, PAX8 reporter, LGR2 inh, EWS-Fli inh, SIRT5 inh)
O=C(Cc1c(F)cccc1Cl)Nc1cccc(S(=O)(=O)NC2=NCCCCC2)c1	none (no result: PGC1a acetyl inh)
CN1CCN(C(=O)C[C@H]2C[C@@H]3c4cc(NC(=O)C5CCOCC5)ccc4O[C@@H]3[C@H](CO)O2)CC1	none
COC(=O)C(=Nc1ccccc1)/C(C(=O)C(=O)N(C)c1ccccc1)=C(\O)c1ccccc1	Ecoli rRNA inh -25
COc1cc(C(=O)CSc2nccn2C)cc(OC)c1OC	none
N#C[C@H]1[C@H](c2ccccc2C2=CCCCC2)[C@H](CO)N1C(=O)c1cccc(F)c1	none (no result: PAX8 reporter)
Cc1ccc(N=CC2=C(O)CC(c3ccc(Cl)cc3)CC2=O)cc1 (centres undefined)	PAX8 reporter 146.2 (no result: PGC1a acetyl inh)
O=C(OCc1cccc(Cl)c1)c1cc([N+](=O)[O-])ccc1N1CCOCC1	PAX8 reporter 74.5 (no result: PGC1a acetyl inh)
CCCN(CC1CC1)C(=S)Nc1ccc(C(C)=O)cc1	none (no result: PGC1a acetyl inh)
COc1ccc(S(=O)(=O)N(C)C[C@@H]2Oc3c(NC(=O)C4CCCCC4)cccc3C(=O)N([C@@H](C)CO)C[C@@H]2C)cc1	none (no result: SIRT5 inh)
CCCCCc1cc(=O)oc2c(C(CCN(CC)CC)c3cc(OC)c(OC)c(OC)c3)c(OC)cc(OC)c12 (centres undefined)	EWS-Fli inh 50.6 (no result: PGC1a acetyl inh, LGR2 inh)
O=C(Nc1ccccc1)C1Cc2c(-c3cccc(F)c3)ccnc2O1 (centres undefined)	none
Cc1ccc(S(=O)(=O)N[C@@H]2C=C[C@@H](CC(=O)N3CCC(Cc4ccccc4)CC3)O[C@@H]2CO)cc1	PAX8 reporter 89.6
COc1ccc(C)cc1-n1nnnc1SCC(=O)c1ccc2c(c1)OCCO2	none (no result: Ecoli rRNA inh, LGR2 inh, EWS-Fli inh, SIRT5 inh)
C[C@H]1CCCCO[C@H](CN(C)C(=O)Nc2ccc(F)cc2)[C@@H](C)CN([C@@H](C)CO)C(=O)c2cc(NC(=O)c3ccccc3)ccc2O1	none
COc1cc2cc(c1Cl)N(C)C(=O)CC(OC(=O)C(C)N(C)C(C)=O)C1(C)OC1C(C)C1CC(O)(NC(=O)O1)C(OC)C=CC=C(C)C2 (centres undefined)	PAX8 reporter 74
CC(C)NC(=O)N(C)C[C@H]1Oc2ccc(N(C)C)cc2CC(=O)N(C)C[C@H]1C	none (no result: PGC1a acetyl inh, PAX8 reporter, LGR2 inh, EWS-Fli inh, SIRT5 inh)
O=C(NCc1nc2ccccc2[nH]1)C1=C[C@@H](C2CC2)C[C@@H](OCc2ccc(CO)cc2)O1	Ecoli rRNA inh -27
CC(=O)N(C1CC(C)C(C#N)(C#N)C1(C#N)C#N)N(C)C (centres undefined)	PAX8 reporter 75
O=S(=O)(Nc1ccccc1N1CCOCC1)c1ccccc1C(F)(F)F	none
Cc1nn(C)c(C)c1/C=N/NC(=O)CCn1cc([N+](=O)[O-])cn1	EWS-Fli inh 71.7 (no result: PGC1a acetyl inh)
CN(C[C@H]1[C@@H](c2ccc(C3=CCCC3)cc2)[C@@H](CO)N1CCC(F)(F)F)S(C)(=O)=O	SIRT5 inh 25 (no result: PGC1a acetyl inh, PAX8 reporter)
C=CCNC(=O)C1CC1(c1cccc(C)c1)c1cccc(C)c1 (centres undefined)	none
O=C(Nc1nc2cc3c(cc2s1)OCCO3)C1=COCCO1	PAX8 reporter 94, LGR2 inh 100, EWS-Fli inh 89
CC(C)NC(=O)Nc1ccc2c(c1)CC(=O)N(C)C[C@@H](C)[C@H](CN(C)C(=O)OC(C)(C)C)O2	none (no result: PGC1a acetyl inh, PAX8 reporter, LGR2 inh, EWS-Fli inh, SIRT5 inh)
COc1cccc(CN2CC3(C2)CN(C(=O)C2CC2)[C@H](CO)c2c3c3ccc(OC)cc3n2C)c1	none (no result: PAX8 reporter, SIRT5 inh)
CCOC(=O)N1CCN(c2cccc(C)c2C)CC1	PAX8 reporter 70.4 (no result: PGC1a acetyl inh)
CN(C)CCNc1ccc(CO)c2oc3ccc(O)cc3c(=O)c12	EWS-Fli inh 55 (no result: PAX8 reporter)
CCCCCCCCCCOC(=O)Cn1c(COc2ccccc2)[n+](C)c2ccccc21	PAX8 reporter 70.9 (no result: PGC1a acetyl inh)
CCCCCCN(C(=O)CCCCCN1C(=O)NC(c2cccc([N+](=O)[O-])c2)C(C(=O)OCc2ccccc2)=C1C)C(C(=O)NCCCC)c1ccc(OCC(=O)OC)c(C(=O)OC)c1 (centres undefined)	EWS-Fli inh 69 (no result: PGC1a acetyl inh, SIRT5 inh)
CCOc1cccc(/C=N/NC(=O)c2cc(C3CC3)[nH]n2)c1O	Ecoli rRNA inh -17.1 (no result: PGC1a acetyl inh)
C[C@@H]1CN([C@H](C)CO)C(=O)c2cc(NS(C)(=O)=O)ccc2O[C@@H](C)CCCCO[C@H]1CN(C)C(=O)Nc1ccc(F)cc1	none
Oc1cc(Nc2ccccc2)cc2cccnc12	PAX8 reporter 96.3 (no result: SIRT5 inh)
C[C@@H]1CCCCO[C@@H](CN(C)C(=O)c2ccncc2)[C@@H](C)CN([C@H](C)CO)C(=O)c2cc(NC(=O)CCCCCC(=O)Nc3ccccc3N)ccc2O1	PGC1a acetyl inh 99.2
CCOC1CCCC(n2cnc3c(=S)nc[nH]c32)O1 (centres undefined)	PAX8 reporter 83
